Assay outcomes from PubChem.
Compounds with a hit are over-represented: about 2.7% of the library has one in this group of screens.
IP6K1 inhibitor = blocks human inositol hexakisphosphate kinase 1 | IP6K1 kinase, ADP-Glo luminescence, 2 h; stronger effect = lower value | hit rate 0.81% among 140,000 | Q92551 | activity change, % (series mostly up to about 58 µM); in the data active = activity change below about -25%; note: % is set by controls: 0 for no effect and ±100 for the full control effect
Target sequence (Q92551 whole entry, looked up): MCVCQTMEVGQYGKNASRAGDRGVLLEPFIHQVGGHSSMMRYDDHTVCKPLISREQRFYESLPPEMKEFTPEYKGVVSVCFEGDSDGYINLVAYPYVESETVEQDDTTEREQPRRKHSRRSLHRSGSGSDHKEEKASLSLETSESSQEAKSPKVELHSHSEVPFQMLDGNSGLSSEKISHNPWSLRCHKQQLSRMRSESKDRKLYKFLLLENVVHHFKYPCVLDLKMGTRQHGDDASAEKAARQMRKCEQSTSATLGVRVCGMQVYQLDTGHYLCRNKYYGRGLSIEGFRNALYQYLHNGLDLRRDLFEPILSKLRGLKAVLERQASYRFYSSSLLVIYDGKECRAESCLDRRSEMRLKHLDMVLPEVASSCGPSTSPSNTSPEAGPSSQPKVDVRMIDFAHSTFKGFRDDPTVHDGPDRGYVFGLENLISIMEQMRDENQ
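ADP-Glo luminescence measures ADP made by human IP6K1 during a 2 h RT reaction with ATP/IP6 (mix at 1.3 mM/130 uM); top library doses 57.5 and 19.1 uM final.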
KDM5B inhibitor = KDM5B demethylase inhibition; Q9UGL1; KDM5B demethylase, FDH-coupled NADH fluorescence (FDH is formaldehyde dehydrogenase); Potency, µM (doses to about 57.7 µM), actives largely listed as inhibitors; hit rate 2.6% among 220,000; active = well fitted inhibition curve with a large enough effect; inconclusive = small, poorly fitted or top-dose-only effect; inactive = no such curve, though single readings can be large or run the other way; note: potency is the fitted concentration of half-maximal effect; 0% is about no effect; nearly all actives have a fitted effect of over 70% in size
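Here, H3K4me3 peptide (12.5 µM in substrate mix) is demethylated by KDM5BΔAP, 200 nM final, after 10 min compound exposure. Formaldehyde product is coupled through FDH (0.25 U/mL in mix) to NADH fluorescence; 30-min ΔRFU feeds dose-response curves.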
* = called active by the depositor.

What do the screens show for `O=C(Nc1ccc(F)cc1)c1ccc2cc[nH]c2n1`?
IP6K1 inhibitor: 6; KDM5B inhibitor: 112µM*

Results for N#Cc1ccc(CN2CCC3(CC2)CNC(=O)c2ccccc2O3)cc1 ?
IP6K1 inhibitor: -2; KDM5B inhibitor: inactive

How did CCc1ccc(C(C)NC(=O)Cn2nnn(-c3ccccc3)c2=O)cc1 (stereo unspecified) do in these assays?
KDM5B inhibitor: inactive

Results for O=C(NCc1ccnc2[nH]ccc12)c1ccccc1Cl ?
IP6K1 inhibitor: 10; KDM5B inhibitor: 35µM*

What do the screens show for `Cn1nc(C2CCCC2)cc1NC(=O)c1ccccc1F`?
IP6K1 inhibitor: -1

How did Cc1noc(-c2cccn3c(CNC(=O)c4ccc(C(C)(C)C)cc4)nnc23)n1 do in these assays?
IP6K1 inhibitor: 5; KDM5B inhibitor: inconclusive

What do the screens show for `O=C(NCc1cccs1)C1CCN(c2nc3ncccc3o2)CC1`?
IP6K1 inhibitor: -1; KDM5B inhibitor: 32µM*

What do the screens show for `COc1nc2nc(CCc3ccccc3)n(C)c2cc1-c1cccc(CO)c1`?
IP6K1 inhibitor: 3; KDM5B inhibitor: 35µM*

What do the screens show for `COC(=O)c1ccc(NC(=O)c2ccc(CNC(=O)OC(C)(C)C)cc2)cc1`?
KDM5B inhibitor: inactive

How did Cc1ccc(Nc2ccnc(N3CCC(NC(=O)c4cccc(Cl)c4)CC3)n2)cc1 do in these assays?
IP6K1 inhibitor: -11

What do the screens show for `O=C(NCc1cccnc1)c1nc(-c2cccc(C(F)(F)F)c2)c2cnccn12`?
IP6K1 inhibitor: 12; KDM5B inhibitor: 28µM*

Results for Cc1nc(NCCN2CCCC(C(N)=O)C2)c2cccnc2n1 (stereo unspecified) ?
IP6K1 inhibitor: 4; KDM5B inhibitor: 25µM*

How did COc1ccc(CCNC(=O)Cn2nc(-c3cccs3)c3ccccc3c2=O)cc1 do in these assays?
KDM5B inhibitor: inactive

What do the screens show for `N#Cc1cccc(-c2cn3c(n2)N(C(=O)c2ccccc2)CCC3)c1`?
IP6K1 inhibitor: -6; KDM5B inhibitor: 20µM*

What do the screens show for `COc1cccc(-c2cc3c(=O)n(CCNC(=O)c4cc(F)cc(F)c4)ccn3n2)c1`?
IP6K1 inhibitor: -12; KDM5B inhibitor: inactive

Results for Cc1noc([C@@H]2CN(C(=O)c3c[nH]c4ccccc34)C[C@H]2CO)n1 ?
IP6K1 inhibitor: -6; KDM5B inhibitor: inactive

Results for CCn1c(SCc2ncc(-c3ccccc3)o2)nnc1-c1ccccc1 ?
KDM5B inhibitor: inactive

Results for N#CC1CCNCC1 ?
KDM5B inhibitor: inactive

What do the screens show for `Cc1ccc(NC(C)C(=O)Nc2sccc2C#N)c(C)c1` (stereo unspecified)?
KDM5B inhibitor: inactive

How did CC(=O)Nc1ccc(NC(=O)c2cc(C3CC3)nc3ccccc23)cc1 do in these assays?
KDM5B inhibitor: inactive

How did COC(=O)[C@@H]1Cc2c([nH]c3ccccc23)[C@H]2C[C@H](NC[C@H]3CCCO3)C[C@@H](c3ccccc3F)N21 do in these assays?
IP6K1 inhibitor: 9; KDM5B inhibitor: 28µM*

Results for CCCc1noc(-c2cccn3c(CNC(=O)CC4CCCCC4)nnc23)n1 ?
IP6K1 inhibitor: 18; KDM5B inhibitor: inconclusive

Results for COc1ccccc1-c1nc2cnccn2c1NCCC(=O)Nc1cc(F)ccc1F ?
IP6K1 inhibitor: 30; KDM5B inhibitor: 28µM*

Results for Cc1ccccc1C(=O)NCCC1=CCCCC1 ?
KDM5B inhibitor: inactive

Results for O=C(c1ccc(Cl)cc1)N1CC2(CCN(CC3CCCC3)C2)OCc2ccccc21 (stereo unspecified) ?
IP6K1 inhibitor: -1; KDM5B inhibitor: inactive

What do the screens show for `O=C1[C@@H]2C[C@@H](CN2Cc2ccnc3ccccc23)Oc2ccccc2N1CC1CC1`?
IP6K1 inhibitor: -7; KDM5B inhibitor: 35µM*

Results for CC1(C(=O)NCC2CC2)CCc2cnc(NCc3ccccc3)nc21 (stereo unspecified) ?
IP6K1 inhibitor: 5; KDM5B inhibitor: 40µM*

How did O=C(Nc1ccc(Cl)cc1)c1cc(S(=O)(=O)NC2CCCCCC2)ccc1F do in these assays?
IP6K1 inhibitor: 34; KDM5B inhibitor: inactive

Results for Cc1ccc(C(=O)NCc2nnc3c(-c4nc(C(C)C)no4)cccn23)cc1C ?
IP6K1 inhibitor: 10; KDM5B inhibitor: 28µM*

How did N#Cc1cccc(-c2cn3c(n2)N(C(=O)c2ccsc2)CCC3)c1 do in these assays?
IP6K1 inhibitor: 10; KDM5B inhibitor: 18µM*

How did O=C(CSc1oc(-c2ccco2)nc1S(=O)(=O)c1ccc(Br)cc1)c1ccccc1 do in these assays?
IP6K1 inhibitor: -28*; KDM5B inhibitor: inconclusive

Results for CC(=O)N1CCC(C(=O)N2CCN3C(=O)c4cc(-c5ccc6c(c5)OCO6)ccc4NC(=O)[C@H]3C2)CC1 ?
IP6K1 inhibitor: -1; KDM5B inhibitor: inconclusive

What do the screens show for `COc1ccc(C(=O)N2CCN(c3nnc4ccccn34)CC2)cc1OC`?
IP6K1 inhibitor: 8; KDM5B inhibitor: 25µM*

How did COC(=O)CC(NC(=O)c1cc2ccccc2oc1=O)c1ccccc1 (stereo unspecified) do in these assays?
KDM5B inhibitor: inactive

How did Cc1cccc(OCC(=O)N2CCC3(CC2)CN(c2ccncn2)CC3CO)c1 (stereo unspecified) do in these assays?
IP6K1 inhibitor: 7; KDM5B inhibitor: inactive

What do the screens show for `CCc1noc(-c2cccn3c(CNC(=O)c4ccccc4)nnc23)n1`?
IP6K1 inhibitor: 16; KDM5B inhibitor: 28µM*

Results for COc1ccc(C2Cn3nnc(-c4noc(-c5ccc(C)cc5C)n4)c3CO2)cc1 (stereo unspecified) ?
IP6K1 inhibitor: 2; KDM5B inhibitor: inconclusive

How did Cc1ccc2oc(C(=O)N(Cc3ccccc3F)C3CCS(=O)(=O)C3)c(C)c2c1 (stereo unspecified) do in these assays?
IP6K1 inhibitor: -2; KDM5B inhibitor: inactive

How did C[S+](=O)([O-])CCn1ncc2cc(OCc3cccc(-c4cncnc4)c3)ccc21 do in these assays?
IP6K1 inhibitor: -3; KDM5B inhibitor: inactive

How did Cc1ccc2c(=O)cc(C(=O)N(Cc3cccc(Cl)c3)C3CCS(=O)(=O)C3)oc2c1C (stereo unspecified) do in these assays?
KDM5B inhibitor: inactive

How did Cc1cc(C)c2cccc(C)c2n1 do in these assays?
KDM5B inhibitor: inactive

What do the screens show for `O=C(Nc1cccc(F)c1)N1C[C@@H]2C[C@H](C1)c1ccc(-c3cccc(C(F)(F)F)c3)c(=O)n1C2`?
IP6K1 inhibitor: 10; KDM5B inhibitor: 28µM*

What do the screens show for `Cc1ccc(Cl)cc1-n1nc(-c2c(C)nc3scc(CC(=O)NCCC(C)C)n3c2=O)cc1C`?
IP6K1 inhibitor: 6; KDM5B inhibitor: 22µM*

What do the screens show for `O=C(NCCc1ccccn1)c1ccc2nccn2c1`?
IP6K1 inhibitor: -8; KDM5B inhibitor: inconclusive

How did COc1ccccc1Nc1ccnc(N2CCN(C(=O)c3ccccc3F)CC2)n1 do in these assays?
IP6K1 inhibitor: 13

Results for Cn1c(=O)c2c(nc(Oc3ccccc3)n2Cc2ccc(F)cc2)n(C)c1=O ?
KDM5B inhibitor: inactive

How did Cc1c(C(C)(C)C)sc(=N)n1C do in these assays?
KDM5B inhibitor: inactive
